Values joined by “and” are separate entries in the source; they are usually repeats but may differ in a detail not shown here. Identical values can stand only once. This is part of a sample that, as a whole, favours compounds with a hit. Of some 83,000 tested, about 20% had one in any assay.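 Compound tested at a single concentration for 48 hours in 96-well plates; a percent growth value below 10 was scored as active.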 Active and inactive are the calls of the source.
What follows are compounds tested on MDA-MB-468 breast (assay: NCI-60 one-dose screen, 48 h (100 = growth as untreated, 0 = no growth, -100 = all killed)). Conditions: 10 µM unless noted.

Row | SMILES | growth
1 | COc1ccc(C(=O)Nc2ncc(Cc3ccc(Cl)cc3)s2)cc1 | 24.6% (inactive)
2 | O=C1c2c(O)ccc(O)c2C(=O)c2c(NCCNCCO)ccc(NCCNCCO)c21 | -77.2% (active)
3 | COc1ccc(-n2c(/C=C3\C(=O)Nc4ccccc43)ccc2CO)cc1 | 96.4% (inactive)
4 | COc1ccc2nc(-c3ccc(-c4noc(-c5cc(OC)c(OC)c(OC)c5)n4)cc3)[nH]c2c1 | 68.2% (inactive)
5 | Cc1ccc(NC(=O)N[C@@H](Cc2cc(F)cc(F)c2)C(=O)NC2C(=O)N3C[C@H](O)C[C@H]3C(=O)N3CCCC[C@H]3C(=O)N[C@@H](CO)C(=O)N3C[C@H](C)C[C@H]3C(=O)O[C@H]2C)c(F)c1 (stereo not given in full) | -2.72% (active)
6 | CCn1c2ccccc2c2cc(-n3nncc3-c3ccccc3)ccc21 | 46.4% (inactive)
7 | COc1cc(C2=NN(C=O)C(c3cccc(Nc4ccnc5cc(C(F)(F)F)ccc45)c3)C2)cc(OC)c1OC (stereo not given) | 42.8% (inactive)
8 | O=[N+]([O-])c1ccc(O)cc1Br | 106% (inactive)
9 | NS(=O)(=O)c1ccc(CCN2C(=O)C=CC2=O)cc1 | 103% (inactive)
10 | O=c1[nH]nc(SC2CCCCC2)c(=O)[nH]1 | 116% (inactive)
11 | CCOC(=O)/C(=C/c1ccc([N+](=O)[O-])cc1)C(=O)c1ccccc1 | 21.3% (inactive)
12 | O=C(NNc1nc2cc(F)ccc2n2c(CN3CC4CNCC4C3)ccc12)c1cnccn1 (stereo not given) | 3.88% (active)
13 | C=C(C)[C@@H]1CC[C@]2(C(=O)NCC(=O)OC)CC[C@]3(C)[C@H](CC[C@@H]4[C@@]5(C)Cc6c([nH]c7ccccc67)C(C)(C)[C@@H]5CC[C@]43C)[C@@H]12 | 55.1% (inactive)
14 | CCOC(=O)c1[nH]c(C)c(C(=O)O)c1C | 108% (inactive)
15 | ClCc1cccc2c(CCl)cccc12 | -18.3% (active)
16 | CC(=O)CC(c1cccs1)c1c(-c2ccccc2)[nH]c2ccccc12 (stereo not given) | 100% (inactive)
17 | O=C(CCl)N1c2ccccc2Sc2c1ccc1ccccc21 | 26.4% (inactive)
18 | CC(=O)Nc1cccc2cc(O)ccc12 | 112% (inactive) and 101% (inactive) and 110% (inactive)
19 | CCN1C(=O)N(CC)C2C1NN=c1s/c(=C3\C(=O)N(CC(C)C)c4ccccc43)c(=O)n12 (stereo not given) | 6% (active)
20 | O=C1Nc2ccc(Cl)cc2/C1=C\c1c(-c2ccc(Cl)cc2)nc2sc(C3CC3)nn12 | 66.4% (inactive)

Row | SMILES | growth
21 | CCCOC(=O)c1nc(N(CC2CCCCC2)C(=O)NC)sc1/N=C/c1ccccc1 | -18.8% (active)
22 | CC(=O)Nc1nc(C)c(C(=O)NN)s1 | 87.8% (inactive)
23 | O=C(Nc1ccc(Cl)c(Cl)c1)Nc1ccc(Cl)c(Cl)c1 | -78.5% (active) and 10.4% (inactive)
24 | CCCCC1C(=O)N(c2ccccc2)N(c2ccccc2)C1=O | 99.5% (inactive)
25 | Oc1ccc(Nc2ccccc2)cc1 | 86.4% (inactive)
26 | CN(C)CCCn1c(=O)c2ccccc2c2ccccc21 | 66% (inactive)
27 | OC(COc1ccccc1Cl)CN1CCN(c2cccc(Cl)c2)CC1 (stereo not given) | 103% (inactive)
28 | O=C1/C(=C/c2ccc(F)cc2)COc2ccc(O)cc21 | 86.4% (inactive)
29 | CCn1c(-c2cc3c([nH]c4ccccc43)c(-c3cccc(O)c3)n2)n[nH]c1=S | 16.1% (inactive)
30 | CN1CNC(=O)NC1 | 102% (inactive) and 96.9% (inactive)
31 | O=C1CCCN1C1CCN2CCCc3cccc1c32 (stereo not given) | 118% (inactive)
32 | COc1ccc(C2=CN3CC=CC3CC2=O)cc1 (stereo not given) | 95.3% (inactive)
33 | NC1=C(Br)C(=O)c2ncccc2C1=O | -14.8% (active)
34 | CC1=C(C)C(=O)C(Nc2ccc(C)cc2)=C(Br)C1=O | -4.77% (active)
35 | CCN1C(=O)N(CC)C2Nn3c(s/c(=C\c4ccc([N+](=O)[O-])cc4)c3=O)=NC21 (stereo not given) | 7.37% (active)
36 | Oc1ccccc1-c1nnc(CNc2ccc(Cl)cc2)o1 | -2.17% (active)
37 | Cc1cccc(NC(=O)Nc2ccc(-c3ccc4c(c3)NC(=O)/C4=C\c3ccc[nH]3)cc2)c1 | -0.651% (active)
38 | COC(=O)c1ccc2c(c1)c1c(C)c3ccncc3c(C)c1n2C | 39.5% (inactive)
39 | Cc1cc(C)c(S(=O)(=O)N2CCN(c3cc4c(cc3F)c(=O)c(C(=O)O)cn4C3CC3)CC2)c(C)c1 | 65.1% (inactive)
40 | CCCCCCCn1cc2c(NCCc3ccccc3)ncnc2n1 | 105% (inactive)
